Screening data deposited in PubChem BioAssay by National Center for Advancing Translational Sciences (NCATS).
This is a sample that favours compounds with a hit; in the whole collection about 19% have one here.
HT1080 IDH1KD tx: toxicity to HT-1080 IDH1 knockdown cells (counter line) | HT-1080 IDH1 knockdown viability, ATP luminescence, 48 h | Potency, µM (series often up to 46.1 µM), for inactives: at the highest dose activity, negative = toxicity, hits mostly cytotoxic | 2% of 360,000 active | AID 686971;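 further: potency means the concentration at half of the fitted maximal effect; 0% = DMSO wells and -100% = cell-free medium wells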
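In this qHTS, HT-1080 cells depleted of IDH1 are exposed for 48 h at 37 °C to compound titrations. Toxicity is scored from CellTiter-Glo luminescence, with DMSO as full viability and medium alone as none.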
uPA generation: cell surface uPA generation inhibition; cell surface uPA generation assay, qHTS; Potency, µM (top dose mostly 38.3 µM), without a hit: at the top dose activity change, negative = inhibition, most hits filed as inhibitors; 0.31% of 330,000 active; active means well fitted inhibition curve with a large enough effect; inconclusive means small, poorly fitted or top-dose-only effect; inactive means no such curve, though single readings can be large or run the other way; tested in mouse RAW 264.7 cells; further: potency means the concentration at half of the fitted maximal effect; nearly all actives have a fitted effect of over 55% in size
TDP1 cell noCPT: qHTS for Inhibitors of human tyrosyl-DNA phosphodiesterase 1 (TDP1): qHTS in cells in absence of CPT; DT40 Tdp1-/- hTDP1 cells, no CPT, ATP luminescence, 48 h; Potency, µM (doses to about 46.2 µM), without a hit: at the top dose activity change, negative = growth inhibition, most hits filed as inhibitors; 15% of 420,000 active; further: potency means the concentration at half of the fitted maximal effect; nearly all actives have a fitted effect of over 55% in size
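Readout: luminescence from CellTiter-Glo after 30 min in the dark at RT. Cells: DT40 Tdp1-/- with stable hTDP1, 400/well. Exposure: compounds alone, ≥48 hr, 37 °C.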
HT1080NT lethal: kills 2HG-producing HT-1080-NT fibrosarcoma cells; HT-1080-NT fibrosarcoma viability, CellTiter-Glo ATP luminescence, 48 h; AID 686970; 1.6% of 360,000 active; Potency, µM (doses to about 46.1 µM), inactives show top-dose activity, negative = less viability, most hits filed as cytotoxic;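 further: NT is the 2HG producing partner of a matched IDH1 knockdown line; potency means the concentration at half of the fitted maximal effect; 0% = DMSO-treated cells and -100% = media-only wells without cells; nearly all actives have a fitted effect of over 55% in size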
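Read-out is CellTiter-Glo luminescence after 10 minutes at room temperature, following 48 hours' compound treatment of HT-1080-NT cells (750 cells/well, RPMI, 5% FBS, 37 degrees C).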
TDP1 cell CPT: DT40-hTDP1 cell growth loss with CPT | chicken DT40 Tdp1-/-;hTDP1 cells + 20 nM CPT, ATP luminescence, 48 h | Potency, µM (highest dose often 46.2 µM), inactives show at the highest dose activity change, negative = growth inhibition, actives largely listed as inhibitors | 12% of 420,000 active | AID 686979; further: potency means the concentration at half of the fitted maximal effect; nearly all actives have a fitted effect of over 55% in size
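Cell growth measured by CellTiter-Glo luminescence after a minimum 48 h, 37 C compound exposure with 20 nM CPT in Tdp1-knockout DT40 cells stably expressing hTDP1, seeded 400/well; qHTS titration format.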
IL1B secr inh: blocks inflammasome-driven IL-1 beta release; THP-1 LPS/ATP IL-1B secretion, AlphaLISA, 16 h; hits give low values; activity change, % at 57.5 µM; 4.7% of 360,000 active; in the data active means activity change below about -50%; inconclusive means mostly about -30% to -49%
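THP-1 cells pretreated 1 hr with compounds (up to 57.5 uM final), then stimulated with LPS (250 ng/mL final) plus ATP (1.25 mM final); secreted IL-1B measured by AlphaLISA after 16 hr, decreased signal indicating inhibition.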
Active calls of the source: *. Unless noted, the call rests on the fitted dose curve; in most records, active means well fitted curve in the direction sought with a large enough effect; inconclusive means small, poorly fitted or top-dose-only effect, or another doubt; inactive means no such curve, though single readings can be large; an effect the other way counts as inactive or inconclusive. Unless noted, on the % scale 0 is the no-effect control and ±100 the full control effect.

Screening C#C[C@]1(OC(C)=O)CCC2C3CCC4=CC(=O)CC[C@@H]4C3CC[C@@]21C (some centres not stated) returned HT1080 IDH1KD tx -2%, uPA generation -14%, TDP1 cell noCPT 23µM*, HT1080NT lethal 0%, TDP1 cell CPT inconclusive and IL1B secr inh 5.
Screening CCCN(C(=O)C1CCN(S(=O)(=O)c2c(C)noc2/C=C/c2ccc(C)cc2)CC1)c1ccccc1F returned TDP1 cell noCPT 23µM* and TDP1 cell CPT inconclusive.
Screening Cc1ccccc1CNC(=O)c1ccc2nc([C@@H]3O[C@H](CO)[C@H](O)[C@H](O)[C@H]3O)[nH]c2c1 returned HT1080 IDH1KD tx 15%, TDP1 cell noCPT -6%, HT1080NT lethal 2%, TDP1 cell CPT 3% and IL1B secr inh -2.
CC(=O)c1cccc(NS(=O)(=O)c2cc(-c3onc(C)c3C)ccc2C)c1 was read as TDP1 cell noCPT -20% and TDP1 cell CPT inconclusive.
`Cc1cccc(CN2C(=O)c3ccccc3Sc3ccc(C(=O)NCCc4ccccc4)cc32)c1` gave TDP1 cell noCPT inconclusive and TDP1 cell CPT -16%.
O=C(Nc1ccccc1Br)c1ccccc1-c1ccccc1 was read as HT1080 IDH1KD tx inconclusive, uPA generation -8%, TDP1 cell noCPT 6.5µM*, HT1080NT lethal inconclusive, TDP1 cell CPT 5.8µM* and IL1B secr inh 13.
COc1ccc(CCn2c(=N)c(C(=O)NC3CCCC3)cc3c(=O)n4cccc(C)c4nc32)cc1 was read as HT1080 IDH1KD tx -7%, uPA generation -8%, TDP1 cell noCPT 1.8µM*, HT1080NT lethal -4%, TDP1 cell CPT 1.5µM* and IL1B secr inh 5.
For NS(=O)(=O)c1ccc(N2CCN(C(=O)C3COc4ccccc4O3)CC2)nc1 (configuration not stated) the results were HT1080 IDH1KD tx -2%, uPA generation 4%, TDP1 cell noCPT inconclusive, HT1080NT lethal -2%, TDP1 cell CPT inconclusive and IL1B secr inh 15.
Screening O=C1N=C(N2C=CC(=C3C=CNC=C3)C=C2)/C(=C/N=NC(=O)c2ccccc2)S1 returned HT1080 IDH1KD tx 9%, uPA generation 1%, TDP1 cell noCPT 13%, HT1080NT lethal 5%, TDP1 cell CPT 19% and IL1B secr inh 28.
`CC(C)N(C(=S)NCc1ccccc1)c1ccccc1` gave HT1080 IDH1KD tx -11%, uPA generation -5%, TDP1 cell noCPT -10%, HT1080NT lethal -12%, TDP1 cell CPT -1% and IL1B secr inh -50*.
Screening CN(C)C(=O)c1cccc(COc2ccc(N3C(N)=NC(N)=NC3(C)C)cc2Cl)c1 returned HT1080 IDH1KD tx inconclusive, TDP1 cell noCPT 0.16µM*, HT1080NT lethal 0.0082µM*, TDP1 cell CPT 0.018µM* and IL1B secr inh 8.
`CCn1cc(C(=O)O)c(=O)c2cc(F)c(N3CCN(C(=S)NC(=O)c4ccc(F)cc4)CC3)cc21` gave HT1080 IDH1KD tx -5%, uPA generation -3%, TDP1 cell noCPT inconclusive, HT1080NT lethal -5%, TDP1 cell CPT inconclusive and IL1B secr inh 17.
Screening NS(=O)(=O)c1ccc(CNS(=O)(=O)Cc2ccc(Cl)cc2)cc1 returned HT1080 IDH1KD tx 6%, uPA generation 12%, TDP1 cell noCPT 0%, HT1080NT lethal 4%, TDP1 cell CPT 6% and IL1B secr inh 28.
CC(C)(C)C(=O)Nc1cccc(S(=O)(=O)NC2=NCCC2)c1 was read as HT1080 IDH1KD tx 0%, uPA generation 3%, TDP1 cell noCPT 0%, HT1080NT lethal 5%, TDP1 cell CPT -25% and IL1B secr inh 1.
Screening COC(=O)c1c(-c2c(Cl)cccc2Cl)noc1NC(=O)NN1CCCCC1 returned HT1080 IDH1KD tx inconclusive, uPA generation 10%, TDP1 cell noCPT 16µM*, HT1080NT lethal inconclusive and TDP1 cell CPT inconclusive.
COc1cc(C(=O)Nc2ccc3nc4n(c(=O)c3c2)CCCCC4)cc(OC)c1OC was read as HT1080 IDH1KD tx 18µM*, uPA generation -18%, TDP1 cell noCPT 23µM*, HT1080NT lethal inconclusive, TDP1 cell CPT inconclusive and IL1B secr inh 26.
CC(C)C(=O)NC(CC(=O)O)c1ccccc1 (configuration not stated) was read as HT1080 IDH1KD tx 6%, uPA generation 3%, TDP1 cell noCPT 5%, HT1080NT lethal 11%, TDP1 cell CPT -1% and IL1B secr inh 7.
`COC(=O)c1cccc(C(=O)N2CCCC(CCC(=O)N(C)CCc3ccccn3)C2)c1` (configuration not stated) gave HT1080 IDH1KD tx 5%, uPA generation 1%, TDP1 cell noCPT 9%, HT1080NT lethal 13%, TDP1 cell CPT -21% and IL1B secr inh 7.
CC(=O)Nc1ccc(S(=O)(=O)N2CCc3cc4c(cc3C2)OCCCO4)cc1 was read as HT1080 IDH1KD tx -1%, uPA generation 1%, TDP1 cell noCPT inconclusive, HT1080NT lethal -13%, TDP1 cell CPT 21µM* and IL1B secr inh 7.
For COc1cccc2c1C(=O)c1ccc3ccccc3c1C2=O the results were HT1080 IDH1KD tx -9%, uPA generation -6%, TDP1 cell noCPT inconclusive, HT1080NT lethal -6%, TDP1 cell CPT -8% and IL1B secr inh 4.
CC1(C)CC(=O)C2=C(C1)c1c(ccc3ccccc13)NC2c1ccc(Br)o1 (configuration not stated) was read as HT1080 IDH1KD tx inconclusive, uPA generation -13%, TDP1 cell noCPT 21µM*, HT1080NT lethal inconclusive, TDP1 cell CPT inconclusive and IL1B secr inh inconclusive.
Screening Cc1cccc(C)c1OCc1nc2c3cnn(-c4ccccc4Br)c3ncn2n1 returned TDP1 cell noCPT inconclusive and TDP1 cell CPT 10µM*.
`O=C1NC(c2ccccc2)=C(c2nc3ccccc3s2)C(c2ccc(O)cc2)N1` (configuration not stated) gave HT1080 IDH1KD tx 5.6µM*, uPA generation inconclusive, TDP1 cell noCPT inconclusive, HT1080NT lethal 7.9µM*, TDP1 cell CPT -4% and IL1B secr inh -5.
